NTMT1 inh – NTMT1 methyltransferase inhibition; NTMT1 MTase-Glo SAH luminescence, purified enzyme; Potency, µM (doses to about 114 µM), for inactives: at the top dose activity change, negative = inhibition, hits mostly inhibitors; actives 2.5% (n = 59,000);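 further: potency means the concentration at half of the fitted maximal effect; plate controls were DMSO vehicle for no effect and no enzyme for full effect; nearly all actives have a fitted effect of over 65% in size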
Target sequence (Q9BV86 whole entry, looked up): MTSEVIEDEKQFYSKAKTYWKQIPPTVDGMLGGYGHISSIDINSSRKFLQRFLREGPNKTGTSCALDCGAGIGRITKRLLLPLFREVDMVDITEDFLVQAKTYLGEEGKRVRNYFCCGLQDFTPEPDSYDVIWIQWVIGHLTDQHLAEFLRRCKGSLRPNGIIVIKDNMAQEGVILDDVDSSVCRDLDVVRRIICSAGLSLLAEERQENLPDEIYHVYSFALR
SKOV3 invasion – inhibitors of ovarian cancer cell adhesion and invasion in omental model; AID 1963576; SKOV3ip1-GFP adhesion/invasion on 3D omental model, fluorescence; Potency, µM (highest dose often 45.8 µM), for inactives: at the highest dose activity change, negative = inhibition, most hits filed as inhibitors; actives 0.1% (n = 46,000);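 further: potency means the concentration at half of the fitted maximal effect; plate controls were DMSO wells for no effect and tomatine positive control wells for full effect; nearly all actives have a fitted effect of over 65% in size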
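Adhesion/invasion was scored as fixed GFP-labeled SKOV3ip1 cell counts (488/509 nm), normalized to DMSO and tomatine controls. Cancer cells in serum-free medium, with four compound doses (0.36-46 umol/L), sat 2 hr at RT then 16 hr at 37 C on a 48 hr fibroblast/mesothelial/ECM culture.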
p53null 32C kill – p53 null cell cytotoxicity, permissive temperature; H1299-neo p53 null cells, ATP luminescence, 24 h, 32C; Potency, µM (series often up to 46.1 µM), without a hit: top-dose activity change, negative = cytotoxicity, actives largely listed as cytotoxic; actives 0.62% (n = 55,000); AID 903;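 further: potency means the concentration at half of the fitted maximal effect; 0% = DMSO only and -100% = full killing by 100 µM tamoxifen; nearly all actives have a fitted effect of over 55% in size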
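H1299-neo, 600 cells/well; overnight 37C; cpd up to 46 uM, 24 h at 32C; ATPlite luminescence after 20 min RT; normalized to DMSO (0%) and tamoxifen 100 uM (100% kill); Hill-fit AC50.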
DRV1 agonist – GPR32 (DRV1) agonism, beta-arrestin recruitment; O75388; CHO-K1 GPR32 beta-arrestin PathHunter luminescence, 90 min; zero percent set by DMSO-only wells; activation, % at 76.9 µM; actives 2.5% (n = 48,000);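 active means activation of at least 60% and not above a set upper limit, about 1 call in 100 departs from these limits; inconclusive means activation of 40% to 60%, or above that upper limit; inactive means activation under 40%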; further: 0% is about no effect
Target sequence (O75388 whole entry, looked up): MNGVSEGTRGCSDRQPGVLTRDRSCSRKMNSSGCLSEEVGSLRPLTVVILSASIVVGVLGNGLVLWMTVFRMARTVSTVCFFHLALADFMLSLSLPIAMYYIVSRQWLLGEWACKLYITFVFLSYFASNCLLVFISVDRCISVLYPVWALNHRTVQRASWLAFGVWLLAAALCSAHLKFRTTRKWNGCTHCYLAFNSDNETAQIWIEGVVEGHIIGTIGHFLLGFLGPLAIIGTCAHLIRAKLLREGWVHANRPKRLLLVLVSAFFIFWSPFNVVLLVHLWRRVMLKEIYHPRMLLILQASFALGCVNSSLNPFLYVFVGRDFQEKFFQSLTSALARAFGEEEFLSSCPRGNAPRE
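Engineered CHO-K1 line co-expressing GPR32-ProLink and EA-beta-arrestin. Compound treatment lasted 90 min at 37 °C. Luminescence was recorded after 1 h with substrate at ambient temperature, relative to DMSO basal wells.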
p53null 39C kill – p53 null cell cytotoxicity, nonpermissive temperature; H1299 p53-null (neo) cells, 39C, ATPlite viability, 24 h; actives 0.97% (n = 55,000); Potency, µM (titrated, usually from 46.1 µM), inactives show at the highest dose activity, negative = cell killing, most hits filed as cytotoxic;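 further: potency means the concentration at half of the fitted maximal effect; 0% = DMSO only and -100% = full killing by 100 µM tamoxifen; nearly all actives have a fitted effect of over 50% in size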
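ATP-luminescence viability readout (ATPlite, 20 min RT) after 24 hr compound treatment at 39C of H1299-neo or H1299-p53A138V cells; titration up to 46 uM; normalized to DMSO and 100 uM tamoxifen; Hill-fit AC50.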
GALC G270D act – raises human GALC G270D mutant activity in cells; P54803; 145M-Twi-hGALC-G270D cells, HMU-beta-Gal fluorescence, 48 h; Potency, µM (highest dose often 57.5 µM), hits mostly activators; actives 0.1% (n = 45,000); further: potency means the concentration at half of the fitted maximal effect; 0% is about no effect; nearly all actives have a fitted effect of over 65% in size
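qHTS, 1536-well; 145M-Twi-hGALC-G270D cells (WT line also made) in DMEM/F12 + 10% FBS; compound incubation on live cells; HMU-β-gal 0.1 mM final, pH 5.2, NaTC; carbonate stop; fluorescence increase = enhanced residual activity.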
* marks the source's active call; other numbers are inactive results; i = inactive; ? = inconclusive; nt = not tested or not shown; ! = not active in a repeat; [ ] = dose if it differs, or a comment. Only some compounds are listed: those with a hit (about 4% of all), similar ones and a draw of the others. Unless noted, the call rests on the fitted dose curve; in most records, active means well fitted curve in the direction sought with a large enough effect; inconclusive means small, poorly fitted or top-dose-only effect, or another doubt; inactive means no such curve, though single readings can be large; an effect the other way counts as inactive or inconclusive.

SMILES	NTMT1 inh	SKOV3 invasion	p53null 32C kill	DRV1 agonist	p53null 39C kill	GALC G270D act
COc1ccc(CNC(=O)c2cc3cc(OC)ccc3oc2=O)cc1	-15%	7%	5%	-6	-6%	i
CC1CCC2(NC1)OC1C(O)C3C4CCC5CC(O[C@@H]6O[C@H](CO)[C@@H](O)[C@H](O)[C@H]6O[C@@H]6O[C@@H](C)[C@H](O)[C@@H](O)[C@H]6O)CCC5(C)C4CCC3(C)C1C2C (stereo partly specified)	6%[12.6 µM]	nt	nt	nt	nt	nt
CCN1C(=O)N2Cc3cc(OC)cc(OC)c3[C@@H](C)C=C2C12CCN(Cc1cc(C)cc(C)c1)CC2	21%	nt	nt	nt	nt	nt
CCCCN=C(N)NC(=N)N	42%[57.5 µM]	nt	nt	nt	nt	nt
Cc1cc2c(C(C)C)c(O)c(O)c(C=O)c2c(O)c1-c1c(C)cc2c(C(C)C)c(O)c(O)c(C=O)c2c1O	20µM*!	-13%	nt	-19	nt	i
CCNC(=O)c1c(NC(=O)c2nc(S(=O)(=O)CC)ncc2Cl)sc2c1CCCC2	-6%	?	19%	-2	25µM*	i
Cc1c(Cl)cccc1NC(=O)CN1CCN(CCO)CC1	nt	nt	5%	nt	19%	nt
O=S(=O)(c1cccc2c(I)cccc12)N1CCCNCC1	40µM*!	nt	nt	39	nt	nt
CCc1ccc(NC(=O)CSc2nc3n[nH]c(C)c3c(=N)n2-c2ccccc2C)cc1	5%	i	-3%	62*	28%	i
CCN(CCCNC(=O)CSc1cc(=O)n(C)c2ccccc12)c1ccccc1	?	i	3%	-3	6%	i
CCOc1ccc(CCNC(=O)c2cc3sccc3n2Cc2ccccn2)cc1OCC	1%	nt	nt	nt	nt	nt
Oc1ccc(C(O)CNCCCCCCNCC(O)c2ccc(O)c(O)c2)cc1O (stereo unspecified)	35µM*	nt	nt	5	nt	i
Cc1ccc(NC(=O)Nc2cccc(C)n2)cc1	-3%	?	?	65*	?	i
O=C(Nc1ccc(N(Cc2ccsc2)C(=O)Cn2nnc3ccccc32)cc1)C1CC1	7%[57.5 µM]	nt	nt	nt	nt	nt
C/C(=N\NC(=O)c1cccc(S(=O)(=O)N2CCOCC2)c1)c1cc(Cl)ccc1O	14%	nt	nt	nt	nt	nt
C=CC(=O)N1CCN(C(=O)c2cc(-c3cc(Cl)ccc3Cl)c(Cl)cc2OC)CC1	-1%[57.5 µM]	nt	nt	nt	nt	nt
Cc1ccc(C)c(N2CCN(CCCNC(=O)c3cnn(-c4ccccc4Cl)c3C3CCN(C(=O)OC(C)(C)C)CC3)CC2)c1	-2%	?	30%	1	13µM*	i
COc1ccc(-c2cc(C(F)(F)F)nc(SCCC(=O)Nc3cc(C)ccc3O)n2)cc1	-12%	-4%	-2%	25	11µM*	i
O=C(CCS(=O)(=O)c1nc(-c2cccs2)cc(C(F)(F)F)n1)Nc1ccc(Br)cc1	8%	3.2µM*	5%	-43	47%	i
Cc1cccc(NC(=O)Cn2c(=O)n(CCc3ccccc3)c(=O)c3ccccc32)c1	10%	26%	2%	75*	-33%	i
CC1CCN(S(=O)(=O)c2nnc(NC(=O)c3cccc(Cl)c3)s2)CC1	4%	0%	-2%	69*	10%	i
CC(C)(C)c1ccc(C(=O)Nc2ccc(C(=O)OCc3cc(=O)n4ccsc4n3)cc2)cc1	-22%	-9%	?	17	2µM*	i
CC(CO[C@@H]1O[C@H](COC(=O)/C=C/c2ccc(O)c(O)c2)[C@@H](O)[C@H](O)[C@H]1O)C1(O)COC(=O)C1 (stereo partly specified)	0%[29.8 µM]	nt	nt	nt	nt	nt
O=C(NCc1cccs1)c1cc2nc(-c3ccco3)cc(C(F)(F)Cl)n2n1	2%[57.5 µM]	nt	nt	nt	nt	nt
Cc1cc(Nc2ncc(Cl)c(Nc3ccccc3S(=O)(=O)C(C)C)n2)c(OC(C)C)cc1C1CCNCC1	14µM*	nt	nt	nt	nt	nt
SMILES	NTMT1 inh	SKOV3 invasion	p53null 32C kill	DRV1 agonist	p53null 39C kill	GALC G270D act
COc1cc(OC)c(C(CC(=O)N2CC(C)CC(C)C2)c2ccc3c(c2)OCO3)c(OCC(N)=O)c1 (stereo unspecified)	13%[228 µM]	nt	nt	nt	nt	nt
CCN(CC)CCCNC(=O)c1ccc(-c2nc(CN3CCc4ccccc43)c(C)o2)cc1	-18%	?	9%	95*	-4%	i
Nc1c(C(=O)NCc2ccc3c(c2)OCO3)nnn1CC(=O)Nc1ccc(Br)cc1	20%	1%	-17%	61*	-23%	i
COc1ccc(Cn2c(C(=O)O)c(CNCCc3cc(OC)ccc3OC)c3ccc(C)cc32)cc1	-1%	6%	-1%	106*	-1%	i
O=C(NO)c1cnc(NC2(c3ccccc3)CC2)nc1	11%	nt	nt	nt	nt	nt
CC(C)c1ccccc1-c1nc2c(c(NCc3ccc(-c4cccnc4)cc3)n1)CCNC2	0%	nt	nt	nt	nt	nt
CCC(C)n1c(=N)c(C(=O)NC2CCCCC2)cc2c(=O)n3cc(C)ccc3nc21 (stereo unspecified)	-1%	24%	0%	6	5%	32µM*
Cc1cc(C)cc(NC(=O)c2cc(S(=O)(=O)N3CCC(C)CC3)cn2C)c1	89µM*	-19%	-11%	4	7%	i
O=[N+]([O-])c1ccc(-[n+]2nc(-c3ccccc3)nn2-c2ccc(I)cc2)cc1	5%[57.5 µM]	nt	nt	nt	nt	nt
O=C(C1CC1)N1CCc2cc(Br)cc(S(=O)(=O)Nc3ccc(C(F)(F)F)cc3)c21	2%	i	?	65*	16µM*	i
C=Cc1c(C)c2cc3[nH]c(cc4nc(cc5nc(cc1[nH]2)C(C)=C5CCC(=O)O)C(CCC(=O)O)=C4C)c(C)c3C=C	25µM*	nt	nt	-10	nt	i
COC(=O)c1nnn(-c2cccc(C)c2)c1C(=O)OC	-16%	-21%	-2%	2	-12%	i
CC(C)C(=O)Nc1ccccc1OCc1cc(=O)n2ccccc2n1	9%	-6%	-5%	-8	11%	i
Cc1ccc(S(=O)(=O)Nc2cc(Br)ccc2C(=O)Nc2nc(-c3ccccc3)cs2)cc1	-22%[57.5 µM]	nt	nt	nt	nt	nt
CN(C1CCCCC1)S(=O)(=O)c1ccc(C(=O)Nc2sc3c(c2C(N)=O)CC(C)(C)NC3(C)C)cc1	-1%	i	-3%	118*	6%	i

Screening data (PubChem BioAssay)
